Data from PubChem BioAssay AID624308 (National Center for Advancing Translational Sciences (NCATS), 2012).
Results filed as inconclusive are left out. Activity calls are given as the source filed them. The call rests on the fitted dose curve; in most records, active means well fitted inhibition curve with a large enough effect; inconclusive means small, poorly fitted or top-dose-only effect; inactive means flat fitted curve, though single readings scatter.

target: Peptidyl-prolyl cis-trans isomerase NIMA-interacting 1 (Homo sapiens) (UniProt Q13526); experiment: qHTS Assay to Find Inhibitors of Pin1: Hit Validation; conditions: Pin1 FP peptide displacement, HiFluor488 probe; series mostly up to 57.5 µM
Sequence (Q13526 whole entry, looked up, the tested form may be a part): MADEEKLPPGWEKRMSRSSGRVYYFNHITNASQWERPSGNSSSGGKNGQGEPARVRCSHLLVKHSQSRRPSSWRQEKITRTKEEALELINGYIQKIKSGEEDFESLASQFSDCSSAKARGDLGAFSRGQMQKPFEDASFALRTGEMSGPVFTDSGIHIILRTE
Excerpt: The unique chemical properties of Pro allow for the adoption of two completely distinct amide bond conformations (cis and trans). Peptidyl-prolyl cis/trans isomerases (PPIases) are evolutionary conserved enzymes that catalyze cis/trans isomerization of peptidyl-prolyl peptide bonds. Distinct from all other PPIases such as cyclophilins and FK506-binding proteins (FKBPs), Pin1 binds a subset of phos.Ser/Thr-Pro-containing proteins using its protein-targeting WW domain and isomerizes only specific phos.Ser/Thr-Pro bonds, which cannot be effectively catalyzed by other known PPIases. Pin1-catalyzed conformational regulation can control a spectrum of activities of many key regulators in diverse cellular processes such as cell growth, genotoxic and other stress responses, immune response, germ cell development, neuronal differentiation and survival. Pin1 has emerged as a novel molecular timer that modulates its multiple targets at various steps of a given cellular process to synergistically control the amplitude and duration of a cellular response or process. Importantly, Pin1 is tightly regulated by multiple levels and its deregulation has an important role in a growing number of pathological conditions, including cancer, Alzheimer's disease, aging, asthma and microbial infection, providing a potentially new therapeutic option. The goal of this screen is to find small-molecule inhibitors of Pin1 using a fluorescence polarization competition assay. A HiFluor-488-labeled peptide binds to the active site of Pin1 and can be displaced by compounds. Compounds were screened as a concentration-titration series that ranged from 57 uM to 0.7 nM. This is the hit validation to test the hits identified in the primary screen. NIH Molecular Libraries Probe Production Network [MLPCN] NIH Chemical Genomics Center [NCGC] MLPCN Grant: R03 DA031663 PI Name: Dr. Kun Ping Lu, Beth Israel Deaconess Medical Center
Pin1 (0.6 uM) was dispensed into black, solid 1536-well plates at 2 uL/well in 10 mM HEPES (pH 7.5), 10 mM NaCl, 0.01% Tween20, 1 mM DTT, and 1% glycerol. Then, 23 nL of compounds or DMSO were delivered to each well using a pin tool. Two uL of Pin1-1b-HiFluor488 peptide (10 mM HEPES (pH 7.5), 10 mM NaCl, 0.01% Tween20, 1 mM DTT, and 1% glycerol, 0.02 uM Pin1-1b-HiFluor488) was then dispensed, and plates were incubated at room temperature for 10 min. The plates were measured on a ViewLux plate reader for fluorescence polarization signal using a 480/20 nM nm excitation filter and 540/25 nM nm S and P emission filters with a 20 second exposure. The %Activity was determined from the corrected fluorescence polarization values. Unlabeled Pin1-1c peptide was used as a control (3.5 mM two-fold serial; 20 uM final concentration) along with a 1x (0.3 uM) and 0x (no-enzyme) Pin1 enzyme control to normalize %Activity of identified inhibitors; 0x enzyme values corresponded to 100%Activity (full inhibition), while 1x Pin1 enzyme values were used to normalize 0%Activity (no inhibition). Concentration-response curves were fitted to the signals arising from the resulting fluorescence polarization. The concentration-effect curves were then classified based on curve quality (r2), response magnitude and degree of measured activity, and compounds were subsequently categorized based on their curve class. […] Keywords: Peptidyl prolyl isomerase, Pin1, fluorescence polarization, MLSMR, MLPCN, NIH Roadmap, qHTS, NCGC

Structure (SMILES) | Potency
CCCCCC(=O)Nc1cc(S(=O)(=O)O)cc2cc(S(=O)(=O)O)cc(O)c12 | 1.69 µM (active)
O=S(=O)(Nc1cc(Sc2ncn[nH]2)c(O)c2ccccc12)c1ccccc1 | inactive
CC(=O)Nc1ccc(Nc2c3c4c(cccc4n(C)c2=O)C(=O)c2ccccc2-3)cc1 | 3.38 µM (active)
O=S(=O)(O)c1cc(O)c2cc(Nc3ccccc3)ccc2c1 | 10.7 µM (active)
COc1ccccc1Nc1ccc2c(O)cc(S(=O)(=O)O)cc2c1 | 1.2 µM (active)
Cc1ccc2nc(-c3ccc(N=Nc4cc(S(=O)(=O)O)c5ccccc5c4O)cc3)sc2c1S(=O)(=O)O | 3.01 µM (active)
O=S(=O)(O)c1ccc(O)c2cc(Nc3ccccc3)ccc12 | 1.69 µM (active)
O=C1c2ccccc2C(=O)c2c(O)c(O)cc(O)c21 | 26.9 µM (active)
COc1ccc(S(=O)(=O)Nc2cc(Sc3ncn[nH]3)c(O)c3ccccc23)cc1 | inactive
COc1cccc2c1C(=O)c1c(O)c3c(c(O)c1C2=O)C[C@](O)(C(C)=O)C[C@H]3O[C@@H]1C[C@@H](N)[C@@H](O)[C@@H](C)O1 | inactive
